About 27,000 (9.3%) of roughly 290,000 compounds were called active. This excerpt belongs to a sample that is enriched for actives. A number with no mark means an inactive call. No stated cut-off is given here; in the data, active means inhibition mostly above about 28% (no sharp cut-off); inactive means mostly below about 43%.
assay: A qHTS for Small Molecule Inhibitors of Shiga Toxin; conditions: Vero cells, Shiga toxin protein synthesis inhibition reporter; at 38.7 µM, hits give high values; further: 0% is about no effect

Row | SMILES | inhibition
1 | Cc1ccc(-c2nnc(CN3CCN(C)CC3)o2)cc1 | 21.4%
2 | CCCOc1cccc(C(=O)Nc2nnn(CCC)n2)c1 | 103% (active)
3 | Cc1ccc(Nc2nc(-c3ccc(O)cc3O)cs2)nc1 | 67.2% (active)
4 | CC(=O)Oc1ccc(-c2cccc(C(=O)N3CCCCC3)c2)cc1 | 37.3%
5 | CSc1ccc(/C=N\NC(=O)COc2ccc(Cl)cc2Br)cc1 | 59.9%
6 | COC(=O)c1ccc(/C=C2/C(=O)Oc3ccccc32)cc1 | -14%
7 | Cc1ccc(C)c(CN2CCC(CNC(=O)Nc3ccc(C)c(F)c3)CC2)c1 | 9.21%
8 | O=Cc1ccc(Oc2cccc(C(F)(F)F)c2)nc1 | 12.2%
9 | Cc1cc(O)c(NC(=O)c2ccc(C)c([N+](=O)[O-])c2)cc1C | 57.7% (active)
10 | COC(=O)c1ccc(NC(=O)CSc2nnc(CNc3ccc(OC)cc3)n2C)cc1 | 24.4%
11 | CSc1ncccc1C(=O)NCc1ccccc1Cl | -6.54%
12 | Cc1ccc(C(=O)CSc2nc3ccccc3c(=O)n2N)o1 | 77.2%
13 | COc1ccc(/C=C/C(=O)Nc2ccc(C)cc2)cc1S(=O)(=O)N1CCOCC1 | 20.7%
14 | CC(C)CC(=O)NC(=S)Nc1cc(C(=O)O)ccc1Cl | 30.7%
15 | O=C(CCC(=O)n1ncc2ccccc21)NCc1ccccc1Cl | -2.08%
16 | COc1ccc(C(=O)NC(=S)Nc2ccc(Cl)cn2)cc1OC | 4.19%
17 | CCOc1cc(CN2CCN(C(=O)CC(C)C)CC2)ccc1OC | 21.9%
18 | COc1ccc(N2CC(C(=O)NCCS(=O)(=O)N3CCN(c4ccccc4)CC3)CC2=O)cc1 (configuration not stated) | -3.67%
19 | Cc1ccccc1C(=O)N1CCC(C(=O)Nc2ccc(S(=O)(=O)N(C)C(C)C)cc2)CC1 | 24.6%
20 | O=[N+]([O-])c1ccc(O)c(/C=N/Nc2ccccc2[N+](=O)[O-])c1 | 33.7% (active)
21 | CCOC(=O)N1CCN(C(=O)CSc2ccc(Cl)cc2)CC1 | 93.2% (active)
22 | O=C(Nc1ccc2c(c1)CCC2)c1cccc(S(=O)(=O)Nc2ccccc2Cl)c1 | 8.91%
23 | COc1cc2c(C(=O)O)c(C)n(C)c2c2ccccc12 | -4.47%
24 | O=C(NCCN1CCOCC1)/C(=C/c1ccc(F)cc1)NC(=O)c1ccccc1 | -6.87%
25 | Cc1ccc(S(=O)(=O)N(C)c2nc3ccccc3n3c(C(C)C)nnc23)cc1 | 13.3%
26 | CC(=O)Nc1cccc(C(=O)OCN2C(=O)c3ccccc3C2=O)c1 | -7.54%
27 | Cc1ccc(NC(=S)N2CCCC(c3ccccc3)=N2)cc1 | -2.73%

Reference: PubChem BioAssay AID2315 (National Center for Advancing Translational Sciences (NCATS), 2010)
